# According to PubChem BioAssay AID1851 (National Center for Advancing Translational Sciences (NCATS), 2009):
# Hit rate of the full screen: of about 16,000 compounds, about 2,600 (16%) were called active. Inconclusive results (about 20%) are left out. The call rests on the fitted dose curve; in most records, active means well fitted curve in the direction sought with a large enough effect; inconclusive means small, poorly fitted or top-dose-only effect, or effect the other way; inactive means no such curve, though single readings can be large or run the other way. These entries were drawn from the full list.
# Target: Cytochrome P450 2D6 (Homo sapiens) (UniProt P10635)
# Test: Cytochrome panel assay with activity outcomes
# Conditions: recombinant CYP, pro-luciferin dealkylation, luminescence, p450-cyp2d6; series mostly up to 57.1 µM; activity, negative = inhibition: at the top concentration
# On the % scale 0 is the no-effect control and ±100 the full control effect.
# Chain of Cytochrome P450 2D6 (Homo sapiens) (P10635 whole entry, looked up): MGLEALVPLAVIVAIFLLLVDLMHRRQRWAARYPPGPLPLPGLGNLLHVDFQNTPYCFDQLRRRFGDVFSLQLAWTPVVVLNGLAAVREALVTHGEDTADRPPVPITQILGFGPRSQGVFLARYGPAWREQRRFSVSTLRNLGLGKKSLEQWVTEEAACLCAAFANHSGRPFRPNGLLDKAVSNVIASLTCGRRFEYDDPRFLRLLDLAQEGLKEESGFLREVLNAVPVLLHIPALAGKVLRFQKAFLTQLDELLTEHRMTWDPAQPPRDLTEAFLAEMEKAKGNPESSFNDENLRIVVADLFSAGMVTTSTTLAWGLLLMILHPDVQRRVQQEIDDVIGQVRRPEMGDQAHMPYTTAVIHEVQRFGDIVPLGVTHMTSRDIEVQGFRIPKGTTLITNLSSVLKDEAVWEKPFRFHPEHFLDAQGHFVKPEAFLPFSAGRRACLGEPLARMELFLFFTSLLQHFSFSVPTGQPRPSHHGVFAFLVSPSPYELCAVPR
SMILES,"activity, negative = inhibition",AC50
O=C(O)c1nn(-c2ccc(Cl)cc2)c2c1C(=O)c1ccccc1C2=O,-7.18% [at 11.4 µM] (inactive),
O=C(c1cccc(F)c1)N1CCC2(CCN(Cc3cc(C(F)(F)F)cc(C(F)(F)F)c3)CC2)CC1,0.176% (inactive),
CCC1CC2CC(NC(C)=O)C1C2 (stereo not drawn),-23.4% (inactive),
Cc1nc2cnc(N(C)C)nc2n(CCc2ccccc2)c1=O,-7.01% (inactive),
N#CC(=C1CCCC1)c1nc(-c2ccccc2)cs1,-2.08% (inactive),
Nc1nccc(Nc2ccc(S(N)(=O)=O)cc2)n1,-5.16% [at 11.4 µM] (inactive),
C=CCSc1ccsc1C(=O)O,4.5% (inactive),
O=C(COC(=O)c1cccnc1Nc1cccc(C(F)(F)F)c1)NCc1ccc2c(c1)OCO2,,1.12 µM (active)
O=C(c1cnccn1)N1CCC2(CC1)CN(c1ccccn1)C2,-17.3% (inactive),
Nc1n[nH]c2ccccc12,-3.15% [at 11.4 µM] (inactive),
Nc1ccc(S(=O)(=O)Nc2ccccn2)cc1,3.38% [at 25.6 µM] (inactive),
COc1ccc(C2N(c3ccccn3)C(=O)C3CCCN32)c(OC)c1 (stereo not drawn),4% (inactive),
O=C(Nc1ccccc1)N1CC[C@@]2(CCCN(C(=O)c3cc(C(F)(F)F)cc(C(F)(F)F)c3)C2)C1,,15.8 µM (active)
O=C(O)Cn1ccnc1[N+](=O)[O-],0.12% [at 11.4 µM] (inactive),
CCCc1ncc(C[n+]2ccccc2C)c(N)n1,-3.66% [at 25.6 µM] (inactive),
O=C(O)/C=C/C(=O)Nc1ccc(F)cc1F,22.9% (inactive),
CCc1c(C)nc(N)n2c(SCC(=O)Nc3ccccc3)nnc12,,1.41 µM (active)
CNc1cc(N2CCCCCC2)ccc1[N+](=O)[O-],-8.75% (inactive),
CC(=O)Nc1cccc(N2C(=O)CCC2=O)c1,,inactive
CN1CCN(NC(=O)CN2C(=O)/C(=C/c3c(Cl)cccc3Cl)SC2=S)CC1,-9.02% (inactive),
CC(C)OC(=O)C(C)(C)Oc1ccc(C(=O)c2ccc(Cl)cc2)cc1,-6.74% [at 25.6 µM] (inactive),
COc1cc(COc2cc(N)c(Cl)cc2C(=O)CCC2CCN(CCNS(C)(=O)=O)CC2)cc(OC)c1,,0.794 µM (active)
N=C(N)SCCCN,-11.8% [at 11.4 µM] (inactive),
CCc1nc(SCC(=O)c2ccc(Cl)s2)c2oc3ccccc3c2n1,17.7% (inactive),
CC(C)(C)C(=O)N1CCN(c2ccc([N+](=O)[O-])c(NCC3CCCO3)c2)CC1 (stereo not drawn),-24.3% (inactive),
Cc1cc(NC(=O)CSc2ccc3nnc(-c4ccc(F)cc4)n3n2)no1,-8.11% (inactive),
O=S1(=O)CCN(c2ccccc2CC(c2c[nH]c3ccccc23)c2c[nH]c3ccccc23)CC1,-18% [at 11.4 µM] (inactive),

SMILES,"activity, negative = inhibition",AC50
FC(F)(F)c1ccccc1-c1nc(NCc2cccnc2)c2ccccc2n1,,15.8 µM (active)
COC(=O)c1ccc(NC(=O)c2cc3sccc3n2C)cc1,-8.69% (inactive),
CC(=O)N[C@H](Cc1ccc(O)cc1)C(=O)O,-3.43% [at 11.4 µM] (inactive),
CCOC(=O)Cc1c(C)nc2c(C#N)c[nH]n2c1=O,0.121% (inactive),
O=C(O)c1cc(S(=O)(=O)NCC2CCCO2)ccc1Cl (stereo not drawn),7.8% (inactive),
O=C(Cc1ccc(Cl)cc1)N1CCN(C(=O)c2ccco2)CC1,-14.7% (inactive),
O=C1O[C@H](CN2CCOCC2)CN1/N=C\c1ccc([N+](=O)[O-])o1,-18.9% [at 25.6 µM] (inactive),
CN(C)c1oc(-c2ccccc2)nc1C#N,-12.9% (inactive),
O=C(NCCCc1ccccc1)c1cccs1,-14.8% (inactive),
COc1ccc(O[C@H]2C=C[C@@H](c3ccccc3)O[C@H]2COC(=O)CC/C(C)=N\O[C@@H](C)c2cc(-c3c(C)cc(C)cc3C)no2)cc1,-7.29% [at 11.4 µM] (inactive),
O=C(Nc1ccc(S(=O)(=O)N2CCCCC2)cc1)c1ccc(CN2CCc3ccccc3C2)cc1,,0.251 µM (active)
CCOC(=O)c1c(CC(C)C)csc1NC=O,-12.9% (inactive),
O=c1c2c(-c3cccs3)csc2[nH]c(=S)n1-c1ccccc1,-9.42% (inactive),
O=c1c(-c2ccccc2)nc2cnc(N3CCOCC3)nc2n1-c1ccccc1,-6.6% (inactive),
Cc1ccccc1OCC(=O)Nc1sc(C(=O)Nc2cccc(C)c2C)c(C)c1C#N,24.8% (inactive),
CN1CCc2ccccc2[C@@H]1Cc1ccccc1NC(=O)c1sc2ccccc2c1Cl,,0.0794 µM (active)
N#Cc1ccc(CN2CCCC3(CCN(S(=O)(=O)c4ccccc4)CC3)C2)cc1,,0.631 µM (active)
C=CCCC(=O)Nc1nc(C)c(-c2csc(Nc3ccc(Cl)cc3)n2)s1,,17.8 µM (active)
COC(=O)c1cnn(C(=O)c2ccccc2Br)c1N,-7.26% (inactive),
C[C@@H](C(=O)Nc1ccc2ccccc2c1)[C@H]1C[C@]1(C)[C@H](NS(=O)(=O)c1ccc(-c2ccccc2)cc1)c1ccccc1,,2 µM (active)
CCOC(=O)N1CCC(NC(=O)CCC(=O)N2CCOc3ccccc32)CC1,-9.58% (inactive),
CCNc1ncc2nc(-c3ccccc3)c(=O)n(CCOC)c2n1,,3.16 µM (active)
CC(C)(Oc1ccc(Cl)cc1)C(=O)Nc1cccnc1,-19.7% (inactive),
COc1cccc(/C=N/NC(=O)C(=O)NCc2cccnc2)c1,21.5% (inactive),
Cc1ccccc1NC(=O)CSc1nc(N2CCCCC2)nc(N2CCCCC2)n1,14.4% (inactive),
CCCCNc1cc(=O)oc2ccccc12,-10.8% (inactive),
